# Test results published in the supplement of paper PMC10646978.
# ± gives the standard deviation.
# Tests used:
# Settings in all cases: modulator concentration 10 µM
# [1] = tested on: RAW-Dual (murine macrophage reporter line); assay: NF-kB reporter (SEAP) activity fold change vs agonist alone; higher = enhanced NF-kB activity
# Outline: (§1)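 Overnight stimulation with a PRR agonist followed pre-incubation for 1 hour at 37 °C with compound at 10 μM final. This was done in RAW-Dual murine macrophage reporter cells seeded at 50 000 per well in 384-well plates. NF-κB (SEAP, QUANTI-Blue absorbance at 620 nm) and IRF (Lucia luciferase, QUANTI-Luc luminescence) were read from the supernatant. Each reporter's fold change relative to the mean agonist-only control on the same plate was averaged over replicate plates.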
# [2] = tested on: RAW-Dual (murine macrophage reporter line); assay: IRF reporter (Lucia luciferase) activity fold change vs agonist alone; higher = enhanced IRF activity
# Outline: as §1
# [3] = tested on: RAW-Dual (murine macrophage reporter line); assay: viability score (confluency relative to resting cells, overnight) (fraction); higher = more viable, active = viable (0.7 or more)
# Outline: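 RAW-Dual macrophages in 384-well plates were exposed overnight to compound at 10 μM final. Confluency was imaged with IncuCyte, and two confluency masks were generated with IncuCyte software over all imaged wells. The viability score is confluency expressed relative to resting cells. Compounds were called viable if both masks exceeded 70% of resting cells.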
# [4] = agonist: CpG ODN 1826 0.5 ug/mL
SMILES,"NF-kB reporter [1, 4]",NF-kB reporter ([1]; agonist: LPS 0.1 ug/mL),NF-kB reporter ([1]; agonist: MPLA […]),IRF reporter ([2]; agonist: 3'3'-cGAMP 10 ug/mL),IRF reporter ([2]; agonist: LPS 0.1 ug/mL),IRF reporter ([2]; agonist: MPLA […]),viability score [3]
CC1=C(C(=O)OCc2ccc3c(c2)OCO3)C(c2ccc(Cl)c(Cl)c2)NC(=O)N1 (stereo not drawn),1.04 ± 0.17,1.13 ± 0.083,1.11 ± 0.1,0.458 ± 0.025,0.712 ± 0.093,0.772 ± 0.15,1.01 (active)
O=C(c1ccc(C(F)(F)F)nc1)N1CC(n2cc(C3CC3)nn2)C1,0.889 ± 0.073,0.931 ± 0.095,1.13 ± 0.082,1.01 ± 0.071,1.06 ± 0.15,1.08 ± 0.29,0.942 (active)
CCN(CC)c1ccc(C=NNc2cc(N3CCOCC3)nc(N3CCOCC3)n2)cc1,0.894 ± 0.096,1.03 ± 0.11,0.994 ± 0.1,0.458 ± 0.07,1.28 ± 0.23,1.25 ± 0.17,0.994 (active)
O=C(O)CCCCCN1C(=O)c2ccccc2C1=O,0.968 ± 0.089,0.988 ± 0.074,1.04 ± 0.099,1.03 ± 0.034,1.35 ± 0.19,1.5 ± 0.23,1.03 (active)
CSc1nc2cc(Oc3cccc(Cl)c3Cl)c(Cl)cc2[nH]1,0.416 ± 0.14,0.771 ± 0.084,0.63 ± 0.037,0.831 ± 0.025,1.41 ± 0.26,1.34 ± 0.21,0.921 (active)
O=C(COC(=O)c1ccc(Cl)c([N+](=O)[O-])c1)c1ccc(Cl)cc1,0.942 ± 0.072,0.978 ± 0.081,0.99 ± 0.093,0.929 ± 0.035,1.22 ± 0.18,1.36 ± 0.29,1.01 (active)
CCc1c(C)nc(-n2nc(C)cc2NC(=O)CSCc2ccccc2)[nH]c1=O,0.901 ± 0.056,0.603 ± 0.082,0.885 ± 0.038,0.973 ± 0.065,1.22 ± 0.078,1.07 ± 0.099,1.02 (active)
COc1ccc2oc(=O)c(-c3csc(NC(=O)C=CC(=O)O)n3)cc2c1,1.09 ± 0.099,0.895 ± 0.086,0.985 ± 0.027,0.353 ± 0.017,0.938 ± 0.11,0.844 ± 0.13,0.959 (active)
COc1ccc(N(CC(=O)NCCc2ccc(OC)c(OC)c2)S(=O)(=O)c2ccc(OC)c(OC)c2)cc1,0.951 ± 0.083,0.994 ± 0.062,0.934 ± 0.12,1.01 ± 0.041,1.44 ± 0.18,1.2 ± 0.11,1.01 (active)
Cc1ccc(CN2CCN(N=Cc3c4ccccc4cc4ccccc34)CC2)cc1,0.75 ± 0.071,0.881 ± 0.044,1.12 ± 0.1,0.855 ± 0.048,1.37 ± 0.08,1.25 ± 0.13,0.998 (active)
NC1CONC1=O (stereo not drawn),1.25 ± 0.3,1.09 ± 0.11,1 ± 0.082,0.937 ± 0.033,1.2 ± 0.17,1.11 ± 0.12,0.991 (active)
CC(=O)NC(Cc1c[nH]c2ccccc12)C(=O)O (stereo not drawn),1.09 ± 0.27,1.09 ± 0.083,0.978 ± 0.063,0.969 ± 0.042,1.33 ± 0.14,1.3 ± 0.13,0.995 (active)
COc1ccc(C=Nn2cnnc2)cc1COc1cc(C)c(Cl)cc1C(C)C,0.854 ± 0.088,0.761 ± 0.04,0.984 ± 0.095,1.21 ± 0.11,1.03 ± 0.06,1.3 ± 0.11,0.995 (active)
CC(=O)N1N=C(c2ccc(N(C)C)cc2)CC1c1ccccc1 (stereo not drawn),0.932 ± 0.08,1.04 ± 0.073,1.01 ± 0.047,0.794 ± 0.048,1.01 ± 0.042,1.1 ± 0.072,1 (active)
